Screening results from PubChem BioAssay.
Gli-Sufu antag = antagonists of Gli-Sufu signaling | AID 588413 | 340,000 tested, 0.74% active | Sufu-KO-LIGHT fibroblasts, Gli luciferase reporter luminescence | inhibition, % at 5 µM;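 active = inhibition above about 55%, limit read from the data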
HIV Env fusion = HIV envelope-mediated fusion inhibition | HeLa-JRFL Env/CEM21 cell fusion, luciferase | inhibition, % at 12.3 µM | 360,000 tested, 1.1% active;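 active = mean replicate inhibition score of at least 50 and every replicate individually at or above 50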
aDG glyco act = alpha-DG glycosylation activation | Pro5-aDG cells, alpha-DG glycosylation AlphaScreen (IIH6); 0% Pro5, 100% B10-LARGE cell signal | 360,000 tested, 0.22% active | activation, % at 10 µM;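 active = activation of at least 8% versus controls, or a plate z-score of at least 8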;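 note: Pro5 are CHO cells carrying HIG-tagged alpha-DG that lacks glycosylation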
GalR3 antagonist = antagonists of human GalR3. HEK293 GalR3-CNG cAMP membrane potential fluorescence; galR3 body fused to GalR1 C-terminus. inhibition, % at 3 µM. O60755. 360,000 tested, 0.44% active;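 active = inhibition above the screen-wide average plus 3 SD, cut at about 13% in these data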;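 note: forskolin and galanin both at EC90 stimulate the cells; cAMP rise reported by CNG channel membrane potential dye signal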
Target sequence (O60755 1-299 limits assumed): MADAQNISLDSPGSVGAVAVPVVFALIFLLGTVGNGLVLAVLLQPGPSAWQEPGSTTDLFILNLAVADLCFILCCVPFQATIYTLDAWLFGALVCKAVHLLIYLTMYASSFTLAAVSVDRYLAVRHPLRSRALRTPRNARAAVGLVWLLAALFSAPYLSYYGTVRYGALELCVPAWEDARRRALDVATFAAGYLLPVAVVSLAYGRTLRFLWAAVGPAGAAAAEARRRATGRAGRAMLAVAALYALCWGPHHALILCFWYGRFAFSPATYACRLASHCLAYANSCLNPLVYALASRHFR
NR2F2 inh = blocks human COUP-TFII nuclear receptor; HEK293T NGFI-A luciferase reporter, luminescence; 370,000 tested, 0.7% active; inhibition, % at 8.6 µM;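 active = inhibition above a per-plate cutoff, mean inhibition of test wells between control levels plus 3 SD, cut at about 38% in these data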;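 note: cells cotransfected with COUP-TFII expression vector driving the NGFI-A reporter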
Target sequence (P24468 whole entry, looked up): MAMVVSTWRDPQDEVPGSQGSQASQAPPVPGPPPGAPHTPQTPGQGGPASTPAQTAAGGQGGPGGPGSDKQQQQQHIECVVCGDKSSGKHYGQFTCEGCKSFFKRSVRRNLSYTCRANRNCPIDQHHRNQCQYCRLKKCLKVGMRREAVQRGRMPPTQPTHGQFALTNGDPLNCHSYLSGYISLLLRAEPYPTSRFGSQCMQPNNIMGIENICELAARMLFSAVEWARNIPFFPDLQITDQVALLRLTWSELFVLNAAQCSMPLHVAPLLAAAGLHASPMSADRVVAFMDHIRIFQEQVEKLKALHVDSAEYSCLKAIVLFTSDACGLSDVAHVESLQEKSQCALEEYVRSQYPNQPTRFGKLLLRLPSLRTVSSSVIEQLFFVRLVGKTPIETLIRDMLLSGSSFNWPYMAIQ
Gli antag conf = confirmation of Gli-SUFU pathway antagonists | 2,500 tested, 40% active | Sufu-KO-LIGHT cells, Gli luciferase reporter, luminescence | AID 602428 | inhibition, % at 5 µM | shares compounds with Gli-Sufu antag;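 active = mean inhibition at 5 µM reaching about 45%, limit read from the data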
SufuKO cytotox = cytotoxic in Gli-SUFU antagonist counter-screen. shares compounds with Gli-Sufu antag. Sufu-KO-LIGHT cells cytotoxicity, ATP luminescence. cytotoxicity, % at 5 µM. 2,500 tested, 32% active. AID 651994;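 active = mean cytotoxicity at 5 µM above about 25%, limit read from the data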;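 note: cells exposed to compound overnight for roughly 16 to 18 hours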
Wnt3a counter = Wnt3a reporter inhibition counter-screen | shares compounds with Gli-Sufu antag | Wnt-LIGHT cells, Wnt3a-driven luciferase reporter, luminescence | inhibition, % at 6.25 µM | 2,500 tested, 20% active;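 active = mean inhibition above about 25%, limit read from the data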
Large screens that a line does not name were inactive (follow-up assays come after a bar, where shown). Only some compounds are listed: those with a hit (about 2.1% of all), similar ones and a draw of the others.

COc1ccc2cc(C(=O)N3CCN(c4ccccc4OC)CC3)[nH]c2c1	Gli-Sufu antag 57.0 | Gli antag conf inactive | SufuKO cytotox inactive | Wnt3a counter inactive
COc1ccc(Br)cc1C(=O)NC(=S)Nc1ccc(CN2CCOCC2)cc1	none | Gli antag conf inactive | SufuKO cytotox inactive | Wnt3a counter inactive
O=C(C[C@@H]1C[C@H]2c3cc(NC(=O)NC4CCCC4)ccc3O[C@H]2[C@@H](CO)O1)NC1CCCC1	none (no result: Gli-Sufu antag, aDG glyco act, GalR3 antagonist, NR2F2 inh)
Cc1ccc2c(c1)N(C)/C(=C/c1cccc[n+]1CCO)S2	none
CC(NC(=O)c1cc2c(=O)n3ccccc3nc2n(CC2CCCO2)c1=N)c1ccccc1 (configuration not stated)	Gli-Sufu antag 59 | Gli antag conf inactive | SufuKO cytotox inactive | Wnt3a counter inactive
CC(Sc1nnc2c(n1)[nH]c1ccccc12)C(=O)NC1CCCCC1 (configuration not stated)	none
O=C(Cn1ccc2cc(S(=O)(=O)N3CCCC3)ccc21)NCCc1ccccc1	Gli-Sufu antag 57.0 | Gli antag conf inactive | SufuKO cytotox inactive | Wnt3a counter inactive
O=C(C1CC1)N1CCC(c2nc(-c3ccc(S(=O)(=O)N4CCCC4)cc3)no2)CC1	none (no result: HIV Env fusion)
O=C(C[C@@H]1CC[C@H](NS(=O)(=O)c2ccc(F)cc2)[C@@H](CO)O1)NCCN1CCCCC1	none (no result: Gli-Sufu antag, aDG glyco act, GalR3 antagonist, NR2F2 inh)
CCOCCCNC(=O)C(NC(=O)c1ccc(NC(C)=O)cc1)c1ccc(C)cc1 (configuration not stated)	Gli-Sufu antag 96 (no result: HIV Env fusion) | Gli antag conf inactive | SufuKO cytotox inactive | Wnt3a counter inactive
CN1CCN(C(=O)c2cc3ccccc3[nH]2)CC1	none | Gli antag conf inactive | SufuKO cytotox inactive | Wnt3a counter inactive
O=C(c1ccc([N+](=O)[O-])o1)N1CCN(c2nc3c(Cl)cccc3s2)CC1	none
Clc1cccc(CN2C3=NCCCN3c3ccccc32)c1	Gli-Sufu antag 56 | Gli antag conf inactive | SufuKO cytotox inactive | Wnt3a counter inactive
CNc1ccccc1C(C)(C)c1cc(-c2cc(C)cc(C)c2)no1	none
O=C(Cn1cnc2ccccc2c1=O)Nc1ccc2c(c1)OCO2	none
O=C(COc1ccccc1[N+](=O)[O-])N1CCC(Cc2ccccc2)CC1	none
CCOc1ccccc1-c1nc(CN2CCCC2c2nccs2)c(C)o1 (configuration not stated)	none | Gli antag conf inactive | SufuKO cytotox inactive | Wnt3a counter inactive
C[C@H](CO)N1C[C@H](C)[C@@H](CN(C)S(=O)(=O)c2cn(C)cn2)OCCCC[C@H](C)Oc2ccc(NS(C)(=O)=O)cc2C1=O	none (no result: Gli-Sufu antag, aDG glyco act, GalR3 antagonist, NR2F2 inh)
CCCOc1ccccc1N/C(=N/c1nc(C)cc(C)n1)NC(=O)COc1ccc(OC)cc1	Gli-Sufu antag 67 (no result: HIV Env fusion) | Gli antag conf 48 | SufuKO cytotox inactive | Wnt3a counter inactive
CC(=O)c1ccc(NS(=O)(=O)c2ccc(C)cc2)cc1	none | Gli antag conf inactive | SufuKO cytotox inactive | Wnt3a counter inactive
Cc1cc(C)c2nc(NNC(=O)c3ccc(S(=O)(=O)N4CCCC(C)C4)cc3)sc2c1 (configuration not stated)	Gli-Sufu antag 58 (no result: HIV Env fusion, GalR3 antagonist) | Gli antag conf inactive | SufuKO cytotox inactive | Wnt3a counter inactive
CC(=O)C1=NN(c2ccccc2)C(c2ccc3c(c2)OCO3)N1c1ccccc1 (configuration not stated)	none
OC(CNc1ccnc2cc(Cl)ccc12)CNC1CCCCC1 (configuration not stated)	none
CC12CCCCN1CCCc1c2[nH]c2ccccc12 (configuration not stated)	Gli-Sufu antag 58 (no result: HIV Env fusion) | Gli antag conf inactive | SufuKO cytotox 50 | Wnt3a counter inactive
CCOc1ccc(NS(=O)(=O)c2ccc(C(=O)N3CCCCC3)cc2)cc1	Gli-Sufu antag 55 | Gli antag conf inactive | SufuKO cytotox 29 | Wnt3a counter inactive
COC(=O)[C@@]1(CCS(=O)(=O)c2ccccc2)N=C(c2ccc(OCCCO)cc2)O[C@H]1c1ccccc1CN=[N+]=[N-]	none (no result: Gli-Sufu antag, aDG glyco act, GalR3 antagonist, NR2F2 inh)
Nn1c(CSc2nc3ccccc3o2)nnc1CSc1nc2ccccc2o1	Gli-Sufu antag 94.3 | Gli antag conf inactive | SufuKO cytotox inactive | Wnt3a counter inactive
CCOc1ccccc1C1C2=C(COC2=O)Nc2cc3c(cc21)OCO3 (configuration not stated)	none | Gli antag conf 51.6 | SufuKO cytotox 62.2 | Wnt3a counter inactive
Cc1nc2nc(-c3ccc(Cl)cc3)cn2nc1C	none (no result: HIV Env fusion)
Cc1ccc2c(c1)c(N=Nc1ccc([N+](=O)[O-])cc1)c(O)n2C	none | Gli antag conf inactive | SufuKO cytotox inactive | Wnt3a counter inactive
CCn1c(C)c(C)c2cc(C(=O)NCCN3CCOCC3)ccc21	Gli-Sufu antag 57.7 | Gli antag conf inactive | SufuKO cytotox inactive | Wnt3a counter inactive
Cc1noc(C)c1NC(=O)Nc1ccc2c(c1)C(=O)N(C)[C@@H]1CC[C@H](CC(=O)N(C)C)O[C@H]1CO2	none (no result: Gli-Sufu antag, aDG glyco act, GalR3 antagonist, NR2F2 inh)
COc1ccc(CC(=O)N2CCCc3ccccc32)cc1OC	Gli-Sufu antag 91 | Gli antag conf inactive | SufuKO cytotox inactive | Wnt3a counter inactive
c1cncc(C(c2nnnn2C2CCCCC2)N2CCN3CCCC3C2)c1 (configuration not stated)	none | Gli antag conf inactive | SufuKO cytotox inactive | Wnt3a counter inactive
Fc1ccc(C2C3=C(Nc4ncnn42)c2ccccc2OC3c2ccncc2)cc1 (configuration not stated)	none
COc1cccc(NC(=O)CNC(=O)[C@@H]2Cc3ccccc3CN2C(=O)OC(C)(C)C)c1	Gli-Sufu antag 65 | Gli antag conf inactive | SufuKO cytotox inactive | Wnt3a counter inactive
Cc1nc2nc(-c3cccs3)cn2nc1C	none | Gli antag conf inactive | SufuKO cytotox inactive | Wnt3a counter inactive
CC(=O)N(C)C[C@H]1Oc2cc(-c3cccc(F)c3)ccc2S(=O)(=O)N([C@H](C)CO)C[C@H]1C	none (no result: Gli-Sufu antag, aDG glyco act, GalR3 antagonist, NR2F2 inh)
COc1ccc(CCNC(=O)c2ccccc2NC(=O)C2=C(C)OCCS2)c(OC)c1	none
Cc1noc(/C=C/c2ccccn2)c1[N+](=O)[O-]	Gli-Sufu antag 99 | Gli antag conf inactive | SufuKO cytotox 29 | Wnt3a counter inactive
O=C(C[C@@H]1CC[C@@H](NS(=O)(=O)c2ccc(F)cc2)[C@@H](CO)O1)N1CCc2ccccc2C1	none (no result: Gli-Sufu antag, aDG glyco act, GalR3 antagonist, NR2F2 inh)
Cc1cc(-c2cccnc2)c(C#N)c(SCc2cccc(F)c2)n1	none | Gli antag conf inactive | SufuKO cytotox inactive | Wnt3a counter inactive
